PubChem BioAssay (NCATS)
Results filed as inconclusive are left out. Active and inactive are the calls of the source. The call rests on the fitted dose curve; in most records, active means well fitted curve in the direction sought with a large enough effect; inconclusive means small, poorly fitted or top-dose-only effect, or another doubt; inactive means no such curve, though single readings can be large; an effect the other way counts as inactive or inconclusive.

Key:
[1] = Cell Viability - LYMP2-004 (AID 966); further: nearly all actives have a fitted effect of over 65% in size
Summary of the method: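 Acute toxicity is scored as a concentration-dependent drop in intracellular ATP, quantified by luciferase luminescence, in human lymphoblastoid cells exposed to compound for 24 hr. AC50 derives from Hill-equation modelling.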

[2] = Cell Viability - LYMP2-005 (AID 967); further: series mostly up to about 92 µM
Summary of the method: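 Human lymphoblastoid LYMP2-005 cells, 2,500 per well in complete medium, rested 5 h at 37C then compound-treated 24 h at 37C. Intracellular ATP read by CellTiter-Glo luminescence after 30 min at room temperature; AC50 from Hill-equation fits of concentration-response data.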

[3] = Cell Viability - LYMP2-009 (AID 968); further: series mostly up to about 92 µM; nearly all actives have a fitted effect of over 55% in size
[4] = Cell Viability - LYMP2-011 (AID 969); further: nearly all actives have a fitted effect of over 60% in size
Summary of the method: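 Acute toxicity is scored as a concentration-dependent drop in intracellular ATP of a human lymphoblastoid line after 24 hr treatment. Values are AC50s modeled with the Hill equation.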

[5] = Cell Viability - LYMP2-013 (AID 970); further: series mostly up to about 92 µM; nearly all actives have a fitted effect of over 55% in size
Summary of the method: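 Acute toxicity was measured in human lymphoblastoid cells (2500/well) exposed to compound titrations for 24 hr, with ATP luminescence (CellTiter-Glo) as read-out and AC50 fitted by Hill equation.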

[6] = Cell Viability - LYMP2-015 (AID 971); further: nearly all actives have a fitted effect of over 55% in size
Summary of the method: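 Acute toxicity was scored as a concentration-dependent drop in intracellular ATP in lymphoblastoid cells after 24 hr compound exposure in complete medium. Detection used CellTiter-Glo luciferase luminescence.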

[7] = Cell Viability - LYMP2-017 (AID 972);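 further: series mostly up to about 92 µM; cells exposed to compound for 24 hours at 37 °C; nearly all actives have a fitted effect of over 55% in size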
Summary of the method: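 Steps: plate 2500 lymphoblastoid cells per well; incubate 5 hr at 37 C; add compound across a concentration series and incubate 24 hr at 37 C; add CellTiter-Glo and read luminescence after 30 min at room temperature; fit Hill curves for AC50.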

[8] = Cell Viability - LYMP2-019 (AID 973); further: nearly all actives have a fitted effect of over 55% in size
Summary of the method: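 Cells plated at 2500/well and allowed 5 hr at 37 C before compound addition. After 24 hr incubation, CellTiter-Glo reagent was added, plates sat 30 min at room temperature, and luminescence was recorded.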

[9] = Cell Viability - LYMP2-021 (AID 974)
Summary of the method: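 Concentration-response cytotoxicity in a human lymphoblastoid line: 24 hr treatment at 37 C in complete culture medium, tetraoctylammonium bromide as positive control, luminescent ATP quantitation as viability measure.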

[10] = Cell Viability - LYMP2-023 (AID 975)
Summary of the method: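 Concentration-dependent drop in intracellular ATP measures acute cytotoxicity in a human lymphoblastoid line treated for 24 hours in complete culture medium. AC50 values are taken from Hill-equation fits of qHTS data.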

[11] = Cell Viability - LYMP2-025 (AID 976); further: series mostly up to about 92 µM
Summary of the method: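 In qHTS format, LYMP2-025 lymphoblastoid cells in complete culture medium received compound for 24 hr; ATP-based CellTiter-Glo signal gave viability, with AC50 derived by Hill equation.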

[12] = Cell Viability - LYMP2-002 (AID 977); further: series mostly up to about 92 µM
Summary of the method: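 Luminescent ATP readout (CellTiter-Glo, 30 min room temperature) after 24 h compound exposure at 37 C of a human lymphoblastoid line, 2500 cells/well. AC50 values derived by standard Hill fitting of qHTS concentration-response data.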

[13] = Cell Viability - LYMP2-006 (AID 978); further: series mostly up to about 92 µM; nearly all actives have a fitted effect of over 60% in size
Summary of the method: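 Human lymphoblastoid cells (LYMP2-006), 2500/well in complete medium, were treated with compound for 24 hr at 37 C. Cellular ATP was read by CellTiter-Glo luminescence after 30 min, and AC50 values came from Hill-equation fits of concentration-response data.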

[14] = Cell Viability - LYMP2-007 (AID 979);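 further: cells exposed to compound for 24 h before reading; nearly all actives have a fitted effect of over 60% in size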
Summary of the method: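 Acute toxicity is scored as a concentration-dependent fall in intracellular ATP in human lymphoblastoid cells treated 24 hr at 37 C, measured by luciferase luminescence; Hill-equation modelling yields AC50.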

[15] = Cell Viability - LYMP2-008 (AID 980); further: nearly all actives have a fitted effect of over 60% in size
Summary of the method: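 Acute cytotoxicity is scored as concentration-dependent loss of cellular ATP in a human lymphoblastoid line after 24 hr treatment at 37 C. ATP is quantified by luciferase luminescence.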

[16] = Cell Viability - LYMP2-010 (AID 981)
Summary of the method: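 Acute toxicity is scored as a concentration-dependent loss of cellular ATP in human lymphoblastoid cells after 24 hr compound exposure in complete medium. Tetraoctylammonium bromide is the positive control.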

[17] = Cell Viability - LYMP2-012 (AID 982)
[18] = Cell Viability - LYMP2-014 (AID 983); further: series mostly up to about 92 µM; nearly all actives have a fitted effect of over 50% in size
Summary of the method: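 Decrease in intracellular ATP after 24 hr treatment at 37 C, measured by luciferase luminescence, indicated cytotoxicity. Concentration-response data were fitted with the standard Hill equation to give AC50.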

[19] = Cell Viability - LYMP2-016 (AID 984)
Summary of the method: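 Human lymphoblastoid LYMP2-016 cells, 2500 per well, treated with compounds for 24 h at 37 C. Viability read as intracellular ATP by CellTiter-Glo luminescence after 30 min at room temperature; AC50 from Hill fits of concentration-response.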

[20] = Cell Viability - LYMP2-018 (AID 985);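 further: compound exposure lasted 24 hr at 37 °C; nearly all actives have a fitted effect of over 50% in size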
Summary of the method: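 Acute cytotoxicity is scored as a concentration-dependent drop in intracellular ATP after 24 hr exposure of the lymphoblastoid line in complete culture medium, measured by luciferase luminescence. Potency is expressed as AC50 from Hill modelling.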

Measured: outcome

CN(C)CCOC(c1ccccc1)c1ccccc1 (tested in a mixture with another compound)
inactive: all assays above
